HP1b chromo inh: HP1-beta chromodomain-methylated histone interaction inhibition. P83916. AlphaScreen HP1-beta / biotin-H3K9me3 peptide binding. Potency, µM (highest dose often 114 µM), without a hit: at the highest dose activity change, negative = inhibition, actives largely listed as inhibitors. 0.56% of 390,000 active. AID 540317; further: potency means the concentration at half of the fitted maximal effect; nearly all actives have a fitted effect of over 70% in size
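Compound inhibition of the preformed complex between 50 nM HP1-beta and 50 nM biotinylated H3K9me3 peptide was read by AlphaScreen. Buffer was PBS pH 7.4 with 0.01% Tween-20. Incubations ran 30 min at room temperature, with 10 ug/mL donor/acceptor beads.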
JMJD2A Tudor inh: blocks the human JMJD2A Tudor domain; O75164; AlphaScreen JMJD2A-Tudor / H3K4me3 peptide binding; Potency, µM (titrated, usually from 114 µM), for inactives: top-dose activity change, negative = inhibition, usual class: inhibitors; 4.4% of 390,000 active; further: potency means the concentration at half of the fitted maximal effect; on the % scale 0 is the no-effect control and ±100 the full control effect; nearly all actives have a fitted effect of over 50% in size
PLK1 PBD block: blocks phosphopeptide binding to human PLK1 polo-box domain | Potency, µM, without a hit: max response, negative = inhibition, actives largely listed as inhibitors | 2.8% of 360,000 active | P53350 | Plk1 PBD binding of FITC phosphopeptide, fluorescence polarization | AID 720504; further: potency means the concentration at half of the fitted maximal effect; series mostly up to about 57 µM; on the % scale 0 is the no-effect control and ±100 the full control effect; nearly all actives have a fitted effect of over 65% in size
Target sequence (P53350 whole entry, looked up, the tested form may be a part): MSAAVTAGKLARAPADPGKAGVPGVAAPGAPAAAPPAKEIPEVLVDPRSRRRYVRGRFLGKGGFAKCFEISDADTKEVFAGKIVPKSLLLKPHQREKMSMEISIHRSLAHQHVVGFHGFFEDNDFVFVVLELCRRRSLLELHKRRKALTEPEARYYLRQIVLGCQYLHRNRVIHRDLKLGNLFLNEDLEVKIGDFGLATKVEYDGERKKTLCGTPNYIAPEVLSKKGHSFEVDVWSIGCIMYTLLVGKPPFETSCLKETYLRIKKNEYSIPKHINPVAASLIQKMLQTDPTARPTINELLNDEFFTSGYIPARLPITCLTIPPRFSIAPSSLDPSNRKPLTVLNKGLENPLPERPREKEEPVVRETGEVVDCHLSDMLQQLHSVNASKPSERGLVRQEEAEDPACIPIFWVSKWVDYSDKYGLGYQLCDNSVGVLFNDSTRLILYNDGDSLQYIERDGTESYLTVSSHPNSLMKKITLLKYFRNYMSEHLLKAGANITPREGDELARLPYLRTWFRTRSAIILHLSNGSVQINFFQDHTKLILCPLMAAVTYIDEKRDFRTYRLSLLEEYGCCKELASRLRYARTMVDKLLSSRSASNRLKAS
PI5P4K alpha inh: PI5P4K alpha (human) kinase inhibition; PI5P4Kalpha enzyme, ADP-Glo luminescence, 60 min; active compounds read low; 1.2% of 330,000 active; max response, %; AID 652105; P48426; active means max response of -50% or lower; inconclusive means between -30% and -50%; inactive means -30% or higher; further: value at the top dose of about 77 µM; on the % scale 0 is the no-effect control and ±100 the full control effect
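Enzyme plus substrate dispensed, test compounds pinned in, then ATP (5 microM final) added. After 60 min at RT, ADP-Glo reagent 1 for 45 min and reagent 2 for 30 min preceded luminescence imaging.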
G9a inh: blocks human histone lysine methyltransferase G9a | Q96KQ7 | 8.8% of 350,000 active | Potency, µM (highest dose often 102 µM), for the others: top-dose activity, negative = inhibition, most hits filed as inhibitors | AID 504332 | G9a H3K9 monomethylation, AlphaScreen, 2 h; further: potency means the concentration at half of the fitted maximal effect; on the % scale 0 is the no-effect control and ±100 the full control effect; nearly all actives have a fitted effect of over 75% in size
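Readings reflect AlphaScreen signal from monomethyl-H3K9 antibody detection. HMT at 20 nM; substrate b-H3K9 500 nM; cofactor SAM 20 uM; 2 h RT reaction; compounds tested as titrations in qHTS with 15 min preincubation.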
BAZ2B inh: blocks human BAZ2B | AlphaScreen BAZ2B-H3K14Ac peptide displacement | 4.4% of 360,000 active | Potency, µM (series often up to 114 µM), for the others: at the top dose activity change, negative = inhibition, actives largely listed as inhibitors | AID 504333; further: potency means the concentration at half of the fitted maximal effect; on the % scale 0 is the no-effect control and ±100 the full control effect; nearly all actives have a fitted effect of over 60% in size
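Compounds, titrated to a top concentration of 110 uM, were incubated 30 min at room temperature with preformed BAZ2B/acetyl-K14 H3 peptide complex (50 nM each). Proximity signal was measured by AlphaScreen after 20 min with beads.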
TbPYK confirm: confirmation of Trypanosoma brucei pyruvate kinase inhibitors. recombinant TbPYK, Kinase-Glo ATP luminescence. Potency, µM (top dose mostly 76.9 µM), for the others: top-dose activity change, negative = inhibition, hits mostly inhibitors. shares compounds with PLK1 PBD block. AID 720569. 67% of 890 active; further: potency means the concentration at half of the fitted maximal effect; on the % scale 0 is the no-effect control and ±100 the full control effect; nearly all actives have a fitted effect of over 70% in size
TbPYK orthogonal: inhibits T. brucei pyruvate kinase in orthogonal ADP-Glo assay | shares compounds with PLK1 PBD block | recombinant TbPYK, ADP-Glo luminescence, 60 min | Potency, µM (doses to about 76.9 µM), without a hit: at the highest dose activity change, negative = inhibition, actives largely listed as inhibitors | 62% of 890 active | AID 720584; further: potency means the concentration at half of the fitted maximal effect; on the % scale 0 is the no-effect control and ±100 the full control effect; nearly all actives have a fitted effect of over 75% in size
Starred values were filed as active, the others as inactive; ? = inconclusive; . = no result shown; [ ] = dose if it differs, or a comment. An excerpt weighted towards active compounds, which were near 12% of everything screened. Unless noted, the call rests on the fitted dose curve; in most records, active means well fitted curve in the direction sought with a large enough effect; inconclusive means small, poorly fitted or top-dose-only effect, or another doubt; inactive means no such curve, though single readings can be large; an effect the other way counts as inactive or inconclusive.

SMILES	HP1b chromo inh	JMJD2A Tudor inh	PLK1 PBD block	PI5P4K alpha inh	G9a inh	BAZ2B inh	TbPYK confirm	TbPYK orthogonal
COc1ccc(C(=O)/C=C/C(=O)N(CC(=O)NC2CCCCC2)CC2CCCO2)c(O)c1 (configuration not stated)	-5%	-20%	6.7µM*	3	8.9µM*	-30%	7.1µM*	10µM*
Cc1ccccc1NC(=O)Cn1c(=O)n(Cc2ccc3c(c2)OCO3)c(=O)c2ccc(C(=O)NC3CCCCC3)cc21	19%	-14%	.	.	6%[59 µM]	.	.	.
O=C1C=CC(=O)N1c1ccc2c(c1)C(NC(=O)C(F)(F)F)c1ccccc1-2 (configuration not stated)	13µM*	7.9µM*	6.7µM*	?	.	.	7.9µM*	10µM*
CCN1C(=O)C(=O)c2cc(C)ccc21	19%	-22%	-10%	6	.	.	.	.
CCOc1cc(/C=C2\SC(=N)N(c3nccs3)C2=O)ccc1OCCN1CCOCC1	7%	-29%	-10%	0	-21%	-32%	?	?
O=c1cc(NCc2ccccc2)[nH]c(=O)[nH]1	19%	12%	5%	-5	.	.	?	?
O=[N+]([O-])c1ccc2c(c1)-c1ccccc1C2O (configuration not stated)	.	.	8.4µM*	-69*	.	.	?	35µM*
N#Cc1cc2c(nc1SCc1cccnc1)CCCC2	-16%	?	27µM*	-23	?	16%	4µM*	6.3µM*
O=C(O)C1OC(Oc2cc3oc(-c4ccccc4)cc(=O)c3c(O)c2O)C(O)C(O)C1O (configuration not stated)	-1%	20µM*	3%	-20	40µM*	-5%	2.8µM*	2.8µM*
CCC[n+]1c(C)sc2c(OC)ccc(OC)c21	40%	16µM*	0%	-15	25µM*	5%	2.8µM*	7.9µM*
CC(C)(C)OC(=O)N1CCC(c2c(C(=O)NC3CCN(Cc4ccccc4)CC3)cnn2-c2ccc(F)cc2F)CC1	28%	-9%	.	.	-6%[59 µM]	-1%[57.1 µM]	.	.
CCCN1CCC(=O)N(C(CSc2ccc(OC)cc2)c2ccccc2)CC1 (configuration not stated)	32%	-19%	.	.	.	.	.	.
CC(Nc1ccc(N2CCOCC2)cc1)C(=O)N1c2ccccc2CC1C (configuration not stated)	-12%	?	0%	-4	.	35µM*	3.2µM*	7.1µM*
CN(CC(=O)Nc1cccc(F)c1)C(=O)c1cccc2ccccc12	20%	-5%	1%	-4	-9%[59 µM]	9%	.	.
CC1CCc2[nH]c3ccc(C(=O)O)cc3c2C1 (configuration not stated)	37%	-4%	4%	-8	.	19%	.	.
O=C1S/C(=C\c2ccc(N3CCOCC3)o2)C(=O)N1Cc1c(F)cccc1Cl	22%	?	55%	.	?	-36%	18µM*	14µM*
CN(Cc1ccccc1)C(=O)C1CCC(CNS(=O)(=O)c2ccc3c(c2)CCCC(=O)N3)CC1 (configuration not stated)	19%	-6%	.	.	6%[59 µM]	-17%	.	.
COc1cc(/C=C2/C(=O)c3cccc([N+](=O)[O-])c3C2=O)c(Br)cc1O	25µM*	18µM*	1.5µM*	-60*	10µM*	20µM*	25µM*	-17%
Cc1cc(C)c(C#N)c(SC2CCCCC2=O)n1 (configuration not stated)	42%	-6%	-13%	.	?	-2%	14µM*	18µM*
CC(=O)/C(=N\Nc1ccc(Cl)cc1Cl)Sc1nnc(-c2ccccc2)n1-c1ccccc1	35%	-12%	-9%	-5	?	-3%	?	14µM*
Cc1ccc(C(=O)Nc2ccc(Br)cc2)cc1S(=O)(=O)NCc1ccccc1	16%	-24%	.	.	-1%[59 µM]	-3%	.	.
CCOc1ccc(N(CC(=O)NC2CCCC2)C(=O)CCC(=O)Nc2nccs2)cc1	21%	6%	2%	-5	18%	4%	.	.
O=c1[nH]c2sc3c(c2c2nncn12)CCCC3	28%	-10%	-26%	.	-13%[59 µM]	9%	?	35µM*
COc1cccc(C(=O)CSc2nnc(CNS(C)(=O)=O)n2-c2ccc(C)cc2)c1	?	18µM*	-19%	?	18µM*	-24%	?	28µM*
O=c1[nH]c2ccc(S(=O)(=O)N3CCN(S(=O)(=O)c4ccc5c(c4)OCCO5)CC3)cc2[nH]c1=O	.	-20%	.	.	.	.	.	.
SMILES	HP1b chromo inh	JMJD2A Tudor inh	PLK1 PBD block	PI5P4K alpha inh	G9a inh	BAZ2B inh	TbPYK confirm	TbPYK orthogonal
COc1ccc(S(=O)(=O)N(C(C)=O)c2ccc3oc(=O)sc3c2)cc1	35%	?	-27%	-24	7.1µM*	-34%	?	16µM*
CC1(C)O[C@@H]2[C@H](O1)[C@@H](COS(=O)(=O)O)O[C@H]2n1cc(Br)c(=O)[nH]c1=O	93%	-9%	-7%	5	.	.	.	.
CCCCc1nn2c(=O)cc(COC(=O)c3ccccc3NC(=O)c3cccc(C)c3)nc2s1	7%	-12%	.	.	15%[59 µM]	-1%	.	.
C/C(Cn1nc([N+](=O)[O-])cc1C)=N\NC(=O)COc1c(Cl)cc(Cl)cc1Cl	9%	-15%	-9%	3	16%[59 µM]	-33%	2%	-3%
O=C1C(c2cc(=O)c3ccccc3[nH]2)=C(O)c2ccccc21	15%	?	-4%	?	3%[59 µM]	-38%	2.8µM*	7.1µM*
CCOC(=O)N1CCC(NCCNC(=O)c2cccc(F)c2)CC1	32%	-10%	4%	7	-18%[2.33 µM]	-14%	.	.
O=C(O)/C=C/C(=O)NNC(=O)c1cc(-c2ccccc2)n[nH]1	25µM*	?	30µM*	?	20µM*	-2%	?	?
CC(NC(=O)/C(C#N)=C/c1ccc(C(=O)O)cc1)c1ccccc1 (configuration not stated)	35%	-21%	-8%	1	-27%[0.0925 µM]	-9%	.	.
Cc1nc(SCC(=O)c2cccc([N+](=O)[O-])c2)n[nH]1	?	40µM*	?	-63*	?	-8%	?	?
CCn1c(=O)cc(C(F)(F)F)[nH]c1=S	31%	-21%	-12%	?	25µM*	-13%	?	35µM*
Cc1c(C(=O)Nc2cccc(Cl)c2)c2ccccn2c1CCc1ccncc1	34%	1%	-17%	0	-15%[59 µM]	-8%	.	.
CN(C)C(CNC(=O)c1ccc([N+](=O)[O-])cc1Cl)c1ccco1 (configuration not stated)	44%	-9%	-1%	0	3%[59 µM]	0%	.	.
Cc1nc2sc(C(=O)O)c(N)c2c2c1COC(C)(C)C2	11%	14µM*	?	-15	3.2µM*	7%	?	18µM*
O=C(CN1CCN(Cc2ccccc2)CC1)N/N=C\C=C/c1ccco1	18%	-12%	-19%	1	?	2%	.	.

Screens from PubChem.
